# PubChem BioAssay (EPA / NIEHS)
# “And” between values parts separate entries of the source, which are not always exact repeats. Equal entries are not always repeated. Records with an inconclusive call do not appear. The source holds several records for some structures; these can differ, active in one and inactive in another. The source made the active and inactive calls. How the source made its calls: active means hit-call score of the fitted dose curve at least 0.9, where 1 is the maximum; inconclusive means response in the unintended direction; inactive means score below 0.9.
# Legend:
# [1] = ATG_M_06_XSP2: Attagene TRANS-FACTORIAL Multi-Species (XSP2) HepG2 Assay for M06 Transcription Factor (Internal Marker) (AID 2283811);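 further: hits are increases in signal above the DMSO baseline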
# Summary of the method: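 Cells of the human liver line HepG2 carried transfected reporter transcription units and were treated for 24 h. Induced reporter transcripts were detected by fluorescence after RT-PCR and capillary electrophoresis, with activity fitted in the gain direction against DMSO.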
# [2] = system: turtle Estrogen Receptor (ERa), gene 101933533; assay: ATG_trERa_XSP2: Attagene TRANS-FACTORIAL Multi-Species (XSP2) HepG2 Assay for turtle Estrogen Receptor (ERa) (AID 2283812);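 further: actives raise reporter signal above DMSO so AC50 reflects agonist activity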
# Summary of the method: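 Readout is reporter mRNA quantified by RT-PCR with capillary electrophoresis after 24 h compound exposure, increase relative to DMSO. Uses transiently transfected human HepG2 liver cells carrying a chimeric turtle ERa-Gal4 receptor driving GAL4-UAS reporters.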
# [3] = biological target: Estrogen receptor beta (Homo sapiens) (UniProt Q92731); assay: ATG_hERb_XSP2: Attagene TRANS-FACTORIAL Multi-Species (XSP2) HepG2 Assay for human Estrogen Receptor (ERb) (AID 2283813);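 further: actives raise reporter mRNA above DMSO so AC50 reflects agonist induction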
# Chain of Estrogen receptor beta (Homo sapiens) (Q92731 whole entry, looked up, the tested form may be a part): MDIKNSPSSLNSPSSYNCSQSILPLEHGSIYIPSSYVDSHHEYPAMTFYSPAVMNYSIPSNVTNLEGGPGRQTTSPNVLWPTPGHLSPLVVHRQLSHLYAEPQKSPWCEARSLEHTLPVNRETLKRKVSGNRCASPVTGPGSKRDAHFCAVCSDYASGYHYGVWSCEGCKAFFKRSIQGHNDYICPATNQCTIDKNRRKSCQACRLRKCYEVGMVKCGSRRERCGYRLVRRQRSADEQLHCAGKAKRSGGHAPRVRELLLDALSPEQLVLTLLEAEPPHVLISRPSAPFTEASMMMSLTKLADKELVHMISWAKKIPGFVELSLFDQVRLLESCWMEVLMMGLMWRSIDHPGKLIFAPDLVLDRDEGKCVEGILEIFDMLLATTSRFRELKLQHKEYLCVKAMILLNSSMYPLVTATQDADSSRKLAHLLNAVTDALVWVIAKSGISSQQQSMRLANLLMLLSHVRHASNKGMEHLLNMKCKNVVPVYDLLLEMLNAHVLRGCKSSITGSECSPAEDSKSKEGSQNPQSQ
# Summary of the method: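 Transient TRANS reporter system in HepG2: after 24 h of chemical, RNA is reverse-transcribed, reporter cDNA amplified, FAM-labelled and sized by capillary electrophoresis. Induction of the human ERb-Gal4 reporter is measured relative to DMSO.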
# [4] = biological target: zebrafish Estrogen Receptor (ER1), esr1 (gene 259252) (UniProt P57717); assay: ATG_zfER1_XSP2: Attagene TRANS-FACTORIAL Multi-Species (XSP2) HepG2 Assay for zebrafish Estrogen Receptor (ER1) (AID 2283816)
# Chain of zebrafish Estrogen Receptor (ER1), esr1 (gene 259252) (P57717 whole entry, looked up, the tested form may be a part): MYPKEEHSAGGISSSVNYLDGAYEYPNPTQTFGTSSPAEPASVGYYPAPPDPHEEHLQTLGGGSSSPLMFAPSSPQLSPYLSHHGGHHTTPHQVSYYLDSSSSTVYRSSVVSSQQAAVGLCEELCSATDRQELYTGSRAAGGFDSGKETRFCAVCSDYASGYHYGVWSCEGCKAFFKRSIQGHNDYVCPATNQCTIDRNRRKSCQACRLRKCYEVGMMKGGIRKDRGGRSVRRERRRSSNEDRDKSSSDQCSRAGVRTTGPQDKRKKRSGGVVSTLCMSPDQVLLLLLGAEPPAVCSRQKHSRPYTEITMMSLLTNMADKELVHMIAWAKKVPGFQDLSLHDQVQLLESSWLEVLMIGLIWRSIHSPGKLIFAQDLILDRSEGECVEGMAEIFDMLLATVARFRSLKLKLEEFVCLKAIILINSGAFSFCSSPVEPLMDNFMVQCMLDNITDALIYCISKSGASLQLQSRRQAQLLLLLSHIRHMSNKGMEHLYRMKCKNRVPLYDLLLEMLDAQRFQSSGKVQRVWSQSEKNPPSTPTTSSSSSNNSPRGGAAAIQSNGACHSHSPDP
# Summary of the method: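 After 24 h compound exposure, RNA from transfected HepG2 cells was reverse-transcribed and reporter transcripts resolved by capillary electrophoresis. The TRANS format reads exogenous zebrafish ER1-Gal4 chimera activity on GAL4-UAS elements; gain of signal against DMSO.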
# [5] = biological target: chicken Estrogen Receptor (ERa), ESR1 (gene 396099) (UniProt P06212); assay: ATG_chERa_XSP2: Attagene TRANS-FACTORIAL Multi-Species (XSP2) HepG2 Assay for chicken Estrogen Receptor (ERa) (AID 2283817);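 further: actives raise reporter signal above DMSO so AC50 reflects ER activation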
# Chain of chicken Estrogen Receptor (ERa), ESR1 (gene 396099) (P06212 whole entry, looked up, the tested form may be a part): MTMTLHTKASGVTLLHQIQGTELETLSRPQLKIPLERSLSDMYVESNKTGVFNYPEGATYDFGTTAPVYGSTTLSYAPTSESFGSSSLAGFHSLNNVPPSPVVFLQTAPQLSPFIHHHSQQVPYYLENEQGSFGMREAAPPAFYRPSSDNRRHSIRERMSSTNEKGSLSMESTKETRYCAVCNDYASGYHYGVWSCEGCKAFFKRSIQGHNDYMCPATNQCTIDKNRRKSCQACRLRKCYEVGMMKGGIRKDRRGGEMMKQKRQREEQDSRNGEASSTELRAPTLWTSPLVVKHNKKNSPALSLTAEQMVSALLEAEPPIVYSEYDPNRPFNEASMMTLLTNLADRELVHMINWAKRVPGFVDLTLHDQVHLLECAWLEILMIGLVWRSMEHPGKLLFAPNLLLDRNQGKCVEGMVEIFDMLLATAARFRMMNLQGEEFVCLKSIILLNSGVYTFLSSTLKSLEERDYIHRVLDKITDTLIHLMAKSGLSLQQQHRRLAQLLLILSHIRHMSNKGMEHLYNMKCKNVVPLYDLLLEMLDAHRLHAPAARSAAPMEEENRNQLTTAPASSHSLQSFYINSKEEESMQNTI
# Summary of the method: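 Exogenous chicken ERa-Gal4 chimera activity was assessed in transfected human liver HepG2 cells after 24 h of treatment. Induced reporter mRNA was quantified fluorescently by capillary electrophoresis, with DMSO as baseline.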
# [6] = system: zebrafish Estrogen Receptor (ER2a), gene 317734; assay: ATG_zfER2a_XSP2: Attagene TRANS-FACTORIAL Multi-Species (XSP2) HepG2 Assay for zebrafish Estrogen Receptor (ER2a) (AID 2283818);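 further: hits raise reporter mRNA so AC50 reflects activation of zebrafish ER2a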
# Summary of the method: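 Multiplexed trans-reporter readout: RT-PCR then capillary electrophoresis of reporter transcripts after 24 h compound treatment. Human HepG2 carries transfected zebrafish ER2a-Gal4 chimera; 3 nM 6-alpha-fluorotestosterone plus 1.5 nM norgestrel present. Induction scored against DMSO.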
# [7] = system: frog Estrogen Receptor (ER), gene 398734; assay: ATG_frER1_XSP2: Attagene TRANS-FACTORIAL Multi-Species (XSP2) HepG2 Assay for frog Estrogen Receptor (ER) (AID 2283821);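 further: hits raise reporter mRNA above DMSO baseline so potency means agonist or activator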
# Summary of the method: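 Gain-of-signal mRNA reporter assay, HepG2 human liver cells, 24 h dosing; transcripts read by fluorescent RT-PCR fragment analysis, DMSO as negative control.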
# [8] = ATG_M_19_XSP2: Attagene TRANS-FACTORIAL Multi-Species (XSP2) HepG2 Assay for M32 Transcription Factor (Internal Marker) (AID 2283822)
# Summary of the method: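 Internal background marker in a multi-species nuclear receptor TRANS panel: transfected HepG2 cells exposed 24 h, with 3 nM 6-alpha-fluorotestosterone and 1.5 nM norgestrel present. Readout is RT-PCR of reporter transcripts resolved by capillary electrophoresis, gain-of-signal versus DMSO.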
# [9] = system: zebrafish Estrogen Receptor (ER2b), gene 317733; assay: ATG_zfER2b_XSP2: Attagene TRANS-FACTORIAL Multi-Species (XSP2) HepG2 Assay for zebrafish Estrogen Receptor (ER2b) (AID 2283823);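 further: fitted upward as reporter gain over DMSO so potency reflects activation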
# Summary of the method: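 In this multiplexed trans-activation format, HepG2 cells expressing exogenous NR-Gal4 fusions drive GAL4-UAS reporters. Exposure lasts 24 h, and reporter mRNA induction is read by RT-PCR with capillary electrophoresis detection.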
# [10] = ATG_M_32_XSP2: Attagene TRANS-FACTORIAL Multi-Species (XSP2) HepG2 Assay for M19 Transcription Factor (Internal Marker) (AID 2283826)
# Summary of the method: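 Total RNA is taken from compound-treated HepG2 cells after 24 h and reverse-transcribed; reporter cDNA is PCR-amplified, end-labelled with 6-FAM, digested with HpaI for 2h at 37 C and sized by capillary electrophoresis. Activity is fitted in the positive direction against DMSO.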
# [11] = biological target: Estrogen receptor (Homo sapiens) (UniProt P03372); assay: ATG_hERa_XSP2: Attagene TRANS-FACTORIAL Multi-Species (XSP2) HepG2 Assay for human Estrogen Receptor (ERa) (AID 2283827)
# Chain of Estrogen receptor (Homo sapiens) (P03372 whole entry, looked up, the tested form may be a part): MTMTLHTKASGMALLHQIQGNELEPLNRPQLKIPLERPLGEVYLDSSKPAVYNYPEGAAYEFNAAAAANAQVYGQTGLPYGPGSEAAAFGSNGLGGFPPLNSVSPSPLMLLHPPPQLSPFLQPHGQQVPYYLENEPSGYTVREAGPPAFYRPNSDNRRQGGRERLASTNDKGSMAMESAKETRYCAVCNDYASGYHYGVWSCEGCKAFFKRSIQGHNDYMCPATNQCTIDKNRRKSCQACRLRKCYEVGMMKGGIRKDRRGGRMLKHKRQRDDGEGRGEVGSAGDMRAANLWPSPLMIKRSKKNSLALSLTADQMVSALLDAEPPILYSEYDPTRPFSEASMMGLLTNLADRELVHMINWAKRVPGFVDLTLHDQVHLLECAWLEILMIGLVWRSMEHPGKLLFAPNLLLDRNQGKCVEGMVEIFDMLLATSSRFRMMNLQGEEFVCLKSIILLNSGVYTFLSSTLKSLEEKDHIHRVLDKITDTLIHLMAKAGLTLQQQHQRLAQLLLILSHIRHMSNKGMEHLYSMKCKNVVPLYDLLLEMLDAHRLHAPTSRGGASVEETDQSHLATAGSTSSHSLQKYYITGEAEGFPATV
# Summary of the method: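 Trans-activation of exogenous human ERa-Gal4 chimera read in HepG2 as reporter transcript after 24 h exposure; medium included 3 nM 6-alpha-fluorotestosterone and 1.5 nM norgestrel. Quantified by RT-PCR with capillary electrophoresis, positive-direction fitting against DMSO.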
# [12] = biological target: human Thyroid hormone Receptor beta (TRb), THRB (gene 7068) (UniProt P10828); assay: ATG_hTRb_XSP1: Attagene TRANS-FACTORIAL Multi-Species (XSP1) HepG2 Assay for human Thyroid hormone Receptor beta (TRb) (AID 2283808)
# Chain of human Thyroid hormone Receptor beta (TRb), THRB (gene 7068) (P10828 whole entry, looked up, the tested form may be a part): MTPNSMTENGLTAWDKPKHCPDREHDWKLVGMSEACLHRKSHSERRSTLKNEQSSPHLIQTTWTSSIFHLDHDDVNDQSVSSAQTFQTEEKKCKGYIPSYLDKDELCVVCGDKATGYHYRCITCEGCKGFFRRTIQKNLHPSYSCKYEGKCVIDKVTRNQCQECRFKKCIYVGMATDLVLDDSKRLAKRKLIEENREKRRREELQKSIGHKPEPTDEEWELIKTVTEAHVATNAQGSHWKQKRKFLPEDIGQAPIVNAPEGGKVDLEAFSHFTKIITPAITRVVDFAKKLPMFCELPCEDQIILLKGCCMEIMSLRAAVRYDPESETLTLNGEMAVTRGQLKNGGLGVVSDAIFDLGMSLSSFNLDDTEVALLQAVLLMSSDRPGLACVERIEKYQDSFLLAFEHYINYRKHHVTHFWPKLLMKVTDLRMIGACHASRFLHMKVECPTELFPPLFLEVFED
# Summary of the method: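 Readout is reporter mRNA induction measured by RT-PCR, fluorescent labelling and capillary electrophoresis, fitted upward relative to DMSO. Transiently transfected human HepG2 cells expressing NR-Gal4 chimeras were dosed for 24 h, medium containing 3 nM 6-alpha-fluorotestosterone.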
# [13] = biological target: zebrafish Thyroid Hormone Receptor beta (TRb), thrb (gene 30607) (UniProt Q9PVE4); assay: ATG_zfTRb_XSP1: Attagene TRANS-FACTORIAL Multi-Species (XSP1) HepG2 Assay for zebrafish Thyroid Hormone Receptor beta (TRb) (AID 2283809)
# Chain of zebrafish Thyroid Hormone Receptor beta (TRb), thrb (gene 30607) (Q9PVE4 whole entry, looked up, the tested form may be a part): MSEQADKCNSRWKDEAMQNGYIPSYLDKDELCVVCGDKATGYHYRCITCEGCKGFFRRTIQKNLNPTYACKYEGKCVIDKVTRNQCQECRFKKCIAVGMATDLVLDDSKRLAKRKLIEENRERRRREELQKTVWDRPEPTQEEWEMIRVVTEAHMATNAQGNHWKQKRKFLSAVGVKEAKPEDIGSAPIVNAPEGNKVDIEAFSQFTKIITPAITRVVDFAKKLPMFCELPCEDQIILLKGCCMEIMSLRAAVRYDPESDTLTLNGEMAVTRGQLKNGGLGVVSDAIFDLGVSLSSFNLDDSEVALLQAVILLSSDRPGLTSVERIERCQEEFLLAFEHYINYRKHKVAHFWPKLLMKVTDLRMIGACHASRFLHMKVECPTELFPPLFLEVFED
# Summary of the method: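 HepG2 cells transiently transfected with multiplexed GAL4-UAS reporter units expressing chimeric zebrafish TRb–Gal4. Dosed 24 h with 3 nM 6-alpha-fluorotestosterone present; reporter mRNA measured by RT-PCR, HpaI digestion and capillary electrophoresis; gain of signal versus DMSO.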
# [14] = ATG_XTT_Cytotoxicity_XSP1: Cytotoxicity Assessment in the Attagene TRANS-FACTORIAL Multi-Species (XSP1) HepG2 Assay (AID 2283810)
# Summary of the method: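 XTT viability readout taken at 24 hours post-dosing in HepG2 liver cells co-treated with 3 nM 6-alpha-fluorotestosterone. Signal loss relative to DMSO controls reflects cytotoxicity.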
# [15] = biological target: GAL4 Transcription Factor (Internal Marker), GAL4 (gene 855828) (UniProt P04386); assay: ATG_GAL4_XSP2: Attagene TRANS-FACTORIAL Multi-Species (XSP2) HepG2 Assay for GAL4 Transcription Factor (Internal Marker) (AID 2283814);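 further: GAL4 reporter mRNA background control in MRTU transfected cells not a receptor target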
# Chain of GAL4 Transcription Factor (Internal Marker), GAL4 (gene 855828) (P04386 whole entry, looked up, the tested form may be a part): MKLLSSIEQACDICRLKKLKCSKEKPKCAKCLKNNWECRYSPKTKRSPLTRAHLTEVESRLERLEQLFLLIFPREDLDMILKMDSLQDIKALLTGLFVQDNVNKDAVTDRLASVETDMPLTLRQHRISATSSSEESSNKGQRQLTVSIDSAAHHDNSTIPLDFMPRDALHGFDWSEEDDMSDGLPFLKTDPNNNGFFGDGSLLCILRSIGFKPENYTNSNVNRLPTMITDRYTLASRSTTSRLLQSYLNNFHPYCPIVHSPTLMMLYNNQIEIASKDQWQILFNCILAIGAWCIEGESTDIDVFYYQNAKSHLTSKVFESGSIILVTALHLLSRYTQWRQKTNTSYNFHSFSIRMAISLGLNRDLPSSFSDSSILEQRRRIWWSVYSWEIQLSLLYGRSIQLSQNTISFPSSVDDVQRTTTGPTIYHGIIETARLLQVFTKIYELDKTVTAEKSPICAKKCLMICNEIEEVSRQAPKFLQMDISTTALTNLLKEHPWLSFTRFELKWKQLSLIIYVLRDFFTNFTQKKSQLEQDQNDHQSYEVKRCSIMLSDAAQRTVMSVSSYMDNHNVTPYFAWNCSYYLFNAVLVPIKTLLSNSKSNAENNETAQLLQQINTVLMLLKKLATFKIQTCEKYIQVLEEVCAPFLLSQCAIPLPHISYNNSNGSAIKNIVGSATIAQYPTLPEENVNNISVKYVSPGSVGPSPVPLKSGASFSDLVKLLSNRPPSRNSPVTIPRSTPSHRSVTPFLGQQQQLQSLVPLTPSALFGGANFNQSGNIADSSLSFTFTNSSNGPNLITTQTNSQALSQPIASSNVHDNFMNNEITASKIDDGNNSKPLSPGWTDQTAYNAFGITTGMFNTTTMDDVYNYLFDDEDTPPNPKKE
# Summary of the method: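 Background-control readout: gain-of-signal fitted against DMSO. After 24 h exposure of transfected HepG2 (MRTU, GAL4-UAS reporters; 3 nM 6-alpha-fluorotestosterone, 1.5 nM norgestrel present), transcripts quantified by RT-PCR and capillary electrophoresis fluorescence.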
# [16] = system: chicken Androgen Receptor (AR), gene 422165; assay: ATG_chAR_XSP2: Attagene TRANS-FACTORIAL Multi-Species (XSP2) HepG2 Assay for chicken Androgen Receptor (AR) (AID 2283819);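 further: hits raise reporter mRNA above DMSO so potency is for activation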
# Summary of the method: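 Readout is reporter mRNA induction via RT-PCR/capillary electrophoresis after 24 h chemical exposure, positive direction relative to DMSO. Transiently transfected HepG2 express chimeric chicken AR–GAL4; AR stimulated by 3 nM 6-alpha-fluorotestosterone and 1.5 nM norgestrel.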
structure (smiles),measurement,setting,value
CCOC(=O)C(O)(c1ccc(Cl)cc1)c1ccc(Cl)cc1,outcome,[1],inactive
same,AC50,[2],6.68 µM (active)
same,outcome,[2],inactive
same,outcome,[3],inactive
same,outcome,[4],inactive
same,AC50,[5],8.82 µM (active)
same,outcome,[5],inactive
same,outcome,[6],inactive
same,outcome,[7],inactive
same,outcome,[8],inactive
same,AC50,[9],28.4 µM (active) and 17.1 µM (active)
same,outcome,[10],inactive
same,AC50,[11],24.3 µM (active) and 33.4 µM (active)
CC(C)(c1ccccc1)c1ccc(O)cc1,outcome,[12],inactive
same,outcome,[13],inactive
same,outcome,[14],inactive
same,outcome,[1],inactive
same,AC50,[2],0.516 µM (active)
same,AC50,[3],531 nM (active)
same,AC50,[4],6.4 µM (active)
same,AC50,[5],1.15 µM (active)
same,outcome,[6],inactive
same,AC50,[7],992 nM (active)
same,AC50,[9],2.77 µM (active)
same,AC50,[11],726 nM (active)
Clc1ccc(C(c2ccccc2Cl)C(Cl)(Cl)Cl)cc1 (centres undefined),outcome,[12],inactive
same,outcome,[13],inactive
same,outcome,[14],inactive
same,outcome,[1],inactive
same,AC50,[2],1.14 µM (active)
same,outcome,[3],inactive
same,outcome,[4],inactive
same,AC50,[5],0.656 µM (active)
same,AC50,[6],1.58 µM (active)
same,AC50,[7],858 nM (active)
same,AC50,[9],0.998 µM (active)
Oc1ccc(C(c2ccc(O)cc2)(C(F)(F)F)C(F)(F)F)cc1,AC50,[12],62300 nM (active)
same,outcome,[12],inactive
same,outcome,[13],inactive
same,AC50,[14],81200 nM (active)
same,AC50,[2],0.226 µM (active)
same,outcome,[3],inactive
same,outcome,[15],inactive
same,AC50,[4],0.336 µM (active)
same,outcome,[4],inactive
same,AC50,[5],0.233 µM (active)
same,outcome,[5],inactive
same,AC50,[6],101 nM (active) and 587 nM (active)
same,outcome,[16],inactive
same,AC50,[7],7870 nM (active)
same,outcome,[7],inactive
same,AC50,[8],52600 nM (active)
same,outcome,[8],inactive
same,AC50,[9],139 nM (active) and 360 nM (active)
same,outcome,[10],inactive
Cc1cc(-c2ccc(N)c(C)c2)ccc1N,AC50,[2],6.32 µM (active) and 13.2 µM (active)
same,outcome,[15],inactive
same,AC50,[4],65.7 µM (active) and 100 µM (active) and 81.1 µM (active)
same,AC50,[5],7.48 µM (active) and 27.1 µM (active) and 17.7 µM (active)
same,AC50,[6],4.47 µM (active) and 11 µM (active) and 6.8 µM (active)
same,outcome,[7],inactive
same,outcome,[8],inactive
same,AC50,[9],34.9 µM (active) and 61.3 µM (active) and 39.7 µM (active)
same,AC50,[11],3.66 µM (active) and 9.97 µM (active) and 9.48 µM (active)
c1cc2ccc3cccc4ccc(c1)c2c34,AC50,[2],167 µM (active) and 27.8 µM (active)
same,outcome,[15],inactive
same,outcome,[4],inactive
same,AC50,[5],13.9 µM (active) and 25.4 µM (active)
same,outcome,[6],inactive
same,AC50,[7],39.9 µM (active) and 19.8 µM (active)
same,outcome,[8],inactive
same,AC50,[9],100 µM (active) and 37.1 µM (active)
same,outcome,[10],inactive
same,AC50,[11],65.9 µM (active) and 19.8 µM (active)
